Measured values from PubChem BioAssay (NCI).
Several values for one entry are separate records, joined by “and”; a condition that tells them apart may be missing. Identical values can stand only once. Compounds without any hit were thinned out: in the full panel of roughly 79,000, 15% have a hit. Where a structure was tested more than once in an assay, its records may differ in their call. Activity calls are given as the source filed them. No stated cut-off is given here; in the data, active means growth inhibition above about 70%; inactive means the rest. Where a SMILES comes first, the peptide text is derived from it. [ ]: non-standard residue; d: D form. ξ: configuration not given here. ξV = CC(C)C(N)C(=O)O

Columns and labels:
[1] = NCI Yeast Anticancer Drug Screen. Data for the rad50 strain (AID 155);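 further: 0% = growth of vehicle-only cultures of the same strain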; conditions: S. cerevisiae rad50 strain growth inhibition, stronger effect = higher value
Outline: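 Readout: growth inhibition relative to vehicle-treated cultures. Compound exposure was carried out in a genetically defined yeast strain deficient in DNA damage repair.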

[2] = NCI Yeast Anticancer Drug Screen. Data for the mec2-1 strain (AID 157); conditions: S. cerevisiae mec2-1 strain, stronger effect = higher value
Outline: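 Yeast mec2-1 mutant treated with compound. Readout: growth inhibition vs vehicle controls.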

[3] = NCI Yeast Anticancer Drug Screen. Data for the sgs1 mgt1 strain (AID 161);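 further: 0% = growth of cultures given vehicle only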; conditions: S. cerevisiae sgs1 mgt1 strain, stronger effect = higher value
Outline: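 Genetically altered yeast, compound exposure, growth inhibition relative to vehicle.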

[4] = NCI Yeast Anticancer Drug Screen. Data for the cln2 rad14 strain (AID 165);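 further: 0% = growth equal to vehicle treated cultures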; conditions: S. cerevisiae cln2 rad14 strain, stronger effect = higher value
Outline: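 cln2 rad14 yeast strain; compound exposure; growth inhibition read vs vehicle controls.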

[5] = NCI Yeast Anticancer Drug Screen. Data for the bub3 strain (AID 167); conditions: S. cerevisiae bub3 mutant strain, stronger effect = higher value
Outline: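 Readout: yeast growth inhibition, expressed relative to vehicle-only wells. The test organism is a mutant strain from a panel with lesions in DNA repair or checkpoint genes.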

[6] = NCI Yeast Anticancer Drug Screen. Data for the wt2 strain (AID 169);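 further: 0% = growth of vehicle-treated yeast cultures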; conditions: S. cerevisiae wt2 strain growth inhibition, stronger effect = higher value
Outline: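 Read-out: growth inhibition versus vehicle-treated control cultures after compound exposure of the yeast strain.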

[7] = NCI Yeast Anticancer Drug Screen. Data for the mlh1 rad18 strain (AID 175); conditions: S. cerevisiae mlh1 rad18 strain growth inhibition, stronger effect = higher value
Outline: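 Yeast w/ defined DNA-repair lesions; compound exposure; growth vs vehicle controls → % inhibition.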

[8] = at 5.0 µM (retest, dose inferred, filed as 0.5)
[9] = at 50.0 µM (retest, dose inferred, filed as 5.0)

OC(CF)(c1ccc(Cl)cc1)c1ccc(Cl)cc1
growth inhibition [1, 8]: 37% (inactive) | growth inhibition [1, 9]: 74% (active) | growth inhibition ([1]; at 50.0 µM): 90.3% (active) | growth inhibition [2, 8]: 24% (inactive) | growth inhibition [2, 9]: 75% (active) | growth inhibition ([2]; at 50.0 µM): 92.5% (active) | growth inhibition [3, 8]: 6% (inactive) | growth inhibition [3, 9]: 91% (active) | growth inhibition ([3]; at 50.0 µM): 92.8% (active) | growth inhibition [4, 8]: 39% (inactive) | growth inhibition [4, 9]: 97% (active) | growth inhibition ([4]; at 50.0 µM): 91.4% (active) | growth inhibition [5, 8]: 1% (inactive) | growth inhibition [5, 9]: 91% (active) | growth inhibition ([5]; at 50.0 µM): 91% (active) | growth inhibition ([6]; at 1.2 µM): 16% (inactive) | growth inhibition ([6]; at 3.7 µM): 16% (inactive) | growth inhibition ([6]; at 11.0 µM): 17% (inactive) | growth inhibition ([6]; at 33.0 µM): 93% (active) | growth inhibition ([6]; at 100.0 µM): 99% (active) | growth inhibition [7, 8]: 39% (inactive) | growth inhibition [7, 9]: 75% (active) | growth inhibition ([7]; at 50.0 µM): 89% (active)

Cc1nc2cc(Cl)ccc2n1-c1ccccc1
growth inhibition [1, 8]: 39% (inactive) | growth inhibition [1, 9]: 92% (active) | growth inhibition ([1]; at 50.0 µM): 66.9% (inactive) | growth inhibition [2, 8]: 38% (inactive) | growth inhibition [2, 9]: 98% (active) | growth inhibition ([2]; at 50.0 µM): 17% (inactive) | growth inhibition [3, 8]: -7% (inactive) | growth inhibition [3, 9]: 94% (active) | growth inhibition ([3]; at 50.0 µM): 77.2% (active) | growth inhibition [4, 8]: 32% (inactive) | growth inhibition [4, 9]: 99% (active) | growth inhibition ([4]; at 50.0 µM): 44% (inactive) | growth inhibition [5, 8]: 4% (inactive) | growth inhibition [5, 9]: 97% (active) | growth inhibition ([5]; at 50.0 µM): 76.5% (active) | growth inhibition ([6]; at 1.2 µM): 7% (inactive) | growth inhibition ([6]; at 3.7 µM): 11% (inactive) | growth inhibition ([6]; at 11.0 µM): 9% (inactive) | growth inhibition ([6]; at 33.0 µM): 37% (inactive) | growth inhibition ([6]; at 100.0 µM): 96% (active) | growth inhibition [7, 8]: 36% (inactive) | growth inhibition [7, 9]: 85% (active) | growth inhibition ([7]; at 50.0 µM): 60.2% (inactive)

O=C(Nc1ccc(Cl)cc1)c1ccccc1O
growth inhibition [1, 8]: 2% (inactive) | growth inhibition [1, 9]: 8% (inactive) | growth inhibition ([1]; at 50.0 µM): 92.6% (active) and 4.9% (inactive) | growth inhibition [2, 8]: 2% (inactive) | growth inhibition [2, 9]: 11% (inactive) | growth inhibition ([2]; at 50.0 µM): 94.7% (active) and -13.8% (inactive) | growth inhibition [3, 8]: 1% (inactive) | growth inhibition [3, 9]: 33% (inactive) | growth inhibition ([3]; at 50.0 µM): 89% (active) and -5.25% (inactive) | growth inhibition [4, 8]: 3% (inactive) | growth inhibition [4, 9]: 6% (inactive) | growth inhibition ([4]; at 50.0 µM): 85.2% (active) and -12.8% (inactive) | growth inhibition [5, 8]: 8% (inactive) | growth inhibition [5, 9]: 13% (inactive) | growth inhibition ([5]; at 50.0 µM): 90.8% (active) and 3.8% (inactive)

Cc1ccccc1N=Nc1ccc(N=Nc2ccc(N)nc2N)c(C)c1
growth inhibition [1, 8]: 2% (inactive) | growth inhibition [1, 9]: -23% (inactive) | growth inhibition ([1]; at 50.0 µM): 31.2% (inactive) | growth inhibition [2, 8]: -19% (inactive) | growth inhibition [2, 9]: 17% (inactive) | growth inhibition ([2]; at 50.0 µM): 62.1% (inactive) | growth inhibition [3, 8]: -1% (inactive) | growth inhibition [3, 9]: 11% (inactive) | growth inhibition ([3]; at 50.0 µM): 10.1% (inactive) | growth inhibition [4, 8]: -4% (inactive) | growth inhibition [4, 9]: -27% (inactive) | growth inhibition ([4]; at 50.0 µM): 15.3% (inactive) | growth inhibition [5, 8]: -3% (inactive) | growth inhibition [5, 9]: 9% (inactive) | growth inhibition ([5]; at 50.0 µM): 82.2% (active)

Cc1ccc(NCCN(C)C)c2c(=O)c3cc(O)ccc3sc12
growth inhibition [1, 8]: 27% (inactive) | growth inhibition [1, 9]: 99% (active) | growth inhibition ([1]; at 50.0 µM): 88.7% (active) | growth inhibition [2, 8]: 5% (inactive) | growth inhibition [2, 9]: 99% (active) | growth inhibition ([2]; at 50.0 µM): 91.3% (active) | growth inhibition [3, 8]: 10% (inactive) | growth inhibition [3, 9]: 99% (active) | growth inhibition ([3]; at 50.0 µM): 91.2% (active) | growth inhibition [4, 8]: 15% (inactive) | growth inhibition [4, 9]: 98% (active) | growth inhibition ([4]; at 50.0 µM): 90% (active) | growth inhibition [5, 8]: 4% (inactive) | growth inhibition [5, 9]: 98% (active) | growth inhibition ([5]; at 50.0 µM): 88.4% (active) | growth inhibition [7, 8]: 18% (inactive) | growth inhibition [7, 9]: 99% (active)

CC(C)C(NC(=O)CN)C(=O)O (stereo not given) (H-Gly-[ξV]-OH)
growth inhibition [1, 8]: -165% (inactive) | growth inhibition [1, 9]: -152% (inactive) | growth inhibition ([1]; at 50.0 µM): -7.85% (inactive) and -10.2% (inactive) and -15.5% (inactive) | growth inhibition [2, 8]: -46% (inactive) | growth inhibition [2, 9]: -52% (inactive) | growth inhibition ([2]; at 50.0 µM): 3.95% (inactive) and -7.6% (inactive) and -21.6% (inactive) | growth inhibition [3, 8]: -62% (inactive) | growth inhibition [3, 9]: -64% (inactive) | growth inhibition ([3]; at 50.0 µM): -0.15% (inactive) and -21.6% (inactive) and -5.05% (inactive) | growth inhibition [4, 8]: -59% (inactive) | growth inhibition [4, 9]: -60% (inactive) | growth inhibition ([4]; at 50.0 µM): 35.5% (inactive) and 5.7% (inactive) and -2.4% (inactive) | growth inhibition [5, 8]: -75% (inactive) | growth inhibition [5, 9]: -79% (inactive) | growth inhibition ([5]; at 50.0 µM): -31.8% (inactive) and -8.25% (inactive) and -5.15% (inactive) | growth inhibition [7, 8]: -146% (inactive) | growth inhibition [7, 9]: -116% (inactive) | growth inhibition ([7]; at 50.0 µM): 16.8% (inactive) and -21.9% (inactive) and -0.65% (inactive)

CC1CC[P+](c2ccccc2)(c2ccccc2)c2c1ccc1ccccc21 (stereo not given)
growth inhibition [1, 8]: 76% (active) | growth inhibition [1, 9]: 98% (active) | growth inhibition ([1]; at 50.0 µM): 84.9% (active) | growth inhibition [2, 8]: 54% (inactive) | growth inhibition [2, 9]: 98% (active) | growth inhibition ([2]; at 50.0 µM): 90.2% (active) | growth inhibition [3, 8]: 81% (active) | growth inhibition [3, 9]: 98% (active) | growth inhibition ([3]; at 50.0 µM): 91.2% (active) | growth inhibition [4, 8]: 30% (inactive) | growth inhibition [4, 9]: 97% (active) | growth inhibition ([4]; at 50.0 µM): 88.8% (active) | growth inhibition [5, 8]: 67% (inactive) | growth inhibition [5, 9]: 99% (active) | growth inhibition ([5]; at 50.0 µM): 88.6% (active) | growth inhibition [7, 8]: 64% (inactive) | growth inhibition [7, 9]: 97% (active)

Cc1ccc2c(c1)C1(C)OC(C=CC1=O)O2 (stereo not given)
growth inhibition [1, 8]: 88% (active) | growth inhibition [1, 9]: 100% (active) | growth inhibition ([1]; at 50.0 µM): 88.2% (active) | growth inhibition [2, 8]: 97% (active) | growth inhibition [2, 9]: 99% (active) | growth inhibition ([2]; at 50.0 µM): 91% (active) | growth inhibition [3, 8]: 91% (active) | growth inhibition [3, 9]: 100% (active) | growth inhibition ([3]; at 50.0 µM): 91% (active) | growth inhibition [4, 8]: 82% (active) | growth inhibition [4, 9]: 99% (active) | growth inhibition ([4]; at 50.0 µM): 90.5% (active) | growth inhibition [5, 8]: 97% (active) | growth inhibition [5, 9]: 100% (active) | growth inhibition ([5]; at 50.0 µM): 87.8% (active) | growth inhibition [7, 8]: 94% (active) | growth inhibition [7, 9]: 99% (active)
